According to publication PMC7862700, “An all-to-all approach to the identification of sequence-specific readers for epigenetic DNA modifications on cytosine”:

Tests used:
Assay in all cases: DAPPL (digital affinity profiling via proximity ligation, sequencing); 10 mM Tris-HCl pH 7.5, 50 mM NaCl, 1 mM DTT, 4% glycerol, room temperature, 30 min; GST-TFs on glutathione beads, 16-mer random dsDNA library, 0.1% formaldehyde crosslink after washing; high values mean tight binding
FEV = target: T1, FEV (Homo sapiens, UniProt Q99581 1-238); details: protein: recombinant; tags: N-terminal GST; dsDNA, one strand shown
T1 sequence: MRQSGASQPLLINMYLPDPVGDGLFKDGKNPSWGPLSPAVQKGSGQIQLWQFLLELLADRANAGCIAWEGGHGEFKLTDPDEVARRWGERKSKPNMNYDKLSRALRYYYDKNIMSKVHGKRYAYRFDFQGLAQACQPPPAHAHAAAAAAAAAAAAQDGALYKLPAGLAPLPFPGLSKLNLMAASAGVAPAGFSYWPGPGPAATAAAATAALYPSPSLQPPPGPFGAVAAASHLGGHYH
In short: (§1)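 Binding signal is each hexamer's read frequency for a factor divided by its frequency in the tag-only sample. The factors were GST-fused human transcription factors from yeast, captured on glutathione beads, DNA-barcoded and pooled with that sample. Pools were incubated with 200 nmole of a random double-stranded 16-mer DNA library in Tris/NaCl/DTT/glycerol buffer at room temperature for 30 min, then washed, crosslinked with 0.1% formaldehyde, proximity-ligated with BsaI/T4 ligase (1 h, 37 °C), PCR-amplified and sequenced on an Illumina NextSeq500.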

ETV5 = ETV5 (Homo sapiens, UniProt P41161 1-510); details: protein: recombinant; tags: N-terminal GST; dsDNA, one strand shown
ETV5, sequence (P41161 whole entry): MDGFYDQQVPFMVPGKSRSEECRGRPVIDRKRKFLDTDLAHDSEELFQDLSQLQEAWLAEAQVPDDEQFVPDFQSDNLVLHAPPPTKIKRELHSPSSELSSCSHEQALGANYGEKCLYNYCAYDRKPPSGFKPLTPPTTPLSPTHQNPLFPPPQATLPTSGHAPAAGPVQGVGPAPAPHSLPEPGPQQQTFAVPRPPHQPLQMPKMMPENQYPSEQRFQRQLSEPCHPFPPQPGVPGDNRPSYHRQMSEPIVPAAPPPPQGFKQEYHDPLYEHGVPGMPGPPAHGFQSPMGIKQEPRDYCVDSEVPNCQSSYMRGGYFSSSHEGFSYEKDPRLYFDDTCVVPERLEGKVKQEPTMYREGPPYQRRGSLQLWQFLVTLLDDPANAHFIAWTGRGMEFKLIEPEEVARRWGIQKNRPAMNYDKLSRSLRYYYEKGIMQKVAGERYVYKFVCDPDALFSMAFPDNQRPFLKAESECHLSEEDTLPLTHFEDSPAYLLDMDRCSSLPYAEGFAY
In short: as §1

HSF1 = HSF1 (Homo sapiens, UniProt Q00613 1-529); details: protein: recombinant; tags: N-terminal GST; chain copies: 3; dsDNA, one strand shown
HSF1, sequence (Q00613 whole entry): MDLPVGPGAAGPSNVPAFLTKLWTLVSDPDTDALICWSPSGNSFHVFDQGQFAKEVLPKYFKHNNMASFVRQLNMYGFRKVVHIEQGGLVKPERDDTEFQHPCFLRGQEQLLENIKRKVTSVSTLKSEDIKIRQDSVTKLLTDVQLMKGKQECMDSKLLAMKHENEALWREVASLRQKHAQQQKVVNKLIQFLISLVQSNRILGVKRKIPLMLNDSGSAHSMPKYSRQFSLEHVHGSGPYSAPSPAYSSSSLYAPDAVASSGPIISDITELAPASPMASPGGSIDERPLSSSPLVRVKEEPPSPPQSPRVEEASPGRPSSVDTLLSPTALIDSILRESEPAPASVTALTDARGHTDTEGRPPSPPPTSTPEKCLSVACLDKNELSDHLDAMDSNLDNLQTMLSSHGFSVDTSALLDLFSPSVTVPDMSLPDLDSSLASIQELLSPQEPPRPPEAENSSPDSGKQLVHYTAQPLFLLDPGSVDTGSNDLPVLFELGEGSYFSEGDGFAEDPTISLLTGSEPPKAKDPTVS
In short: as §1

ELF4 = ELF4 (Homo sapiens, UniProt Q99607 1-663); details: protein: recombinant; tags: N-terminal GST; dsDNA, one strand shown
ELF4, sequence (Q99607 whole entry): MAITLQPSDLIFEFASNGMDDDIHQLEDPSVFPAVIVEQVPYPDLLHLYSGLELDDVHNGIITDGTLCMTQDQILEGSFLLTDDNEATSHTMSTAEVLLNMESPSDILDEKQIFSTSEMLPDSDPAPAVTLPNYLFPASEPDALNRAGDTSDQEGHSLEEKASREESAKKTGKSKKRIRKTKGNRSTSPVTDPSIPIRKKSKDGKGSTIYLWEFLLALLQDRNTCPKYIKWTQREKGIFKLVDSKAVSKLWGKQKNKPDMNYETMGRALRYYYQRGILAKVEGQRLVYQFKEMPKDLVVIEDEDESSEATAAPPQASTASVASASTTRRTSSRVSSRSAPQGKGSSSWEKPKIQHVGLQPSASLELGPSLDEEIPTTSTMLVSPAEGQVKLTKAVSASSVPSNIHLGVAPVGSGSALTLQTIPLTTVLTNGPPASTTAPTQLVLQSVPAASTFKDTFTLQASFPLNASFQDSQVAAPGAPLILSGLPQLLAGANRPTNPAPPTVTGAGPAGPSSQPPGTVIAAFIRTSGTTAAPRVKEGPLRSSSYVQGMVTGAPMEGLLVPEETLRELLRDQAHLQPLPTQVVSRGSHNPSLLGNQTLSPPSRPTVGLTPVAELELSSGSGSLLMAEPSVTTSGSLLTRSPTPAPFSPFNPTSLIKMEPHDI
In short: as §1

ELK4 = target: T2, ELK4 (Homo sapiens, UniProt P28324-2 1-405); details: protein: recombinant; tags: N-terminal GST; dsDNA, one strand shown
T2 sequence: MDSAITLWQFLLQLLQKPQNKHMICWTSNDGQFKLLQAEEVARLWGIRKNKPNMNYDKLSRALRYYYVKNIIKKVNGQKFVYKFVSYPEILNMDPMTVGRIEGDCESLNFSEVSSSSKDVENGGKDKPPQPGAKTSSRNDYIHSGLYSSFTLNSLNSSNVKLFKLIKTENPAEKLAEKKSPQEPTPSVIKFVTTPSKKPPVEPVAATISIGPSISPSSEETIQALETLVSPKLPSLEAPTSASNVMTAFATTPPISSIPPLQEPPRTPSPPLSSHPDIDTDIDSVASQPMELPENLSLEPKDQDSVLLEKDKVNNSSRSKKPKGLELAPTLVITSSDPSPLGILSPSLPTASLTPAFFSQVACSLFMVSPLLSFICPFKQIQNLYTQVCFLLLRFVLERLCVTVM
In short: as §1

ETV2 = target: T3, ETV2 (Homo sapiens, UniProt O00321 1-342); details: protein: recombinant; tags: N-terminal GST; dsDNA, one strand shown
T3 sequence: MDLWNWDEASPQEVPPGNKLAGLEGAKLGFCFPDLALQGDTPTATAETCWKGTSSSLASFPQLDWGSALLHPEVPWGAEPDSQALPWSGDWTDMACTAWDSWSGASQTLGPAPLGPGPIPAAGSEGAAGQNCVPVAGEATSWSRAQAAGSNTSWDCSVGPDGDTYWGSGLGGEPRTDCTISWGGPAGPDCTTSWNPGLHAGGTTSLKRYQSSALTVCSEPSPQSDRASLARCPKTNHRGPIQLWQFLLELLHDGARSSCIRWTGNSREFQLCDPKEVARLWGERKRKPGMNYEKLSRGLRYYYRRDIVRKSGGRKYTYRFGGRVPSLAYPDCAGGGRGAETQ
In short: as §1

ELF3 = target: T4, ELF3 (Homo sapiens, UniProt P78545 1-371); details: protein: recombinant; tags: N-terminal GST; dsDNA, one strand shown
T4 sequence: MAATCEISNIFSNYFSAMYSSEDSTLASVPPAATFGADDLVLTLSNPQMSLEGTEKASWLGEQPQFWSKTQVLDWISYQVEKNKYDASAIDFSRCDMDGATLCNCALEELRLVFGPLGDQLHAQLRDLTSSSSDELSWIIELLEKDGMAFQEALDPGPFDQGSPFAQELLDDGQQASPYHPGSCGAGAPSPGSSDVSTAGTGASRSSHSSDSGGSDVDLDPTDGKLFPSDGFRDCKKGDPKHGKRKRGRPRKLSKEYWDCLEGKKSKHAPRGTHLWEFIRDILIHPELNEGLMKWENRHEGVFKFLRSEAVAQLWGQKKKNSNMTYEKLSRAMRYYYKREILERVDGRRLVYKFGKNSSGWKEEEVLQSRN
In short: as §1

CRX = CRX (Homo sapiens, UniProt O43186 1-299); details: protein: recombinant; tags: N-terminal GST; dsDNA, one strand shown
CRX, sequence (O43186 whole entry): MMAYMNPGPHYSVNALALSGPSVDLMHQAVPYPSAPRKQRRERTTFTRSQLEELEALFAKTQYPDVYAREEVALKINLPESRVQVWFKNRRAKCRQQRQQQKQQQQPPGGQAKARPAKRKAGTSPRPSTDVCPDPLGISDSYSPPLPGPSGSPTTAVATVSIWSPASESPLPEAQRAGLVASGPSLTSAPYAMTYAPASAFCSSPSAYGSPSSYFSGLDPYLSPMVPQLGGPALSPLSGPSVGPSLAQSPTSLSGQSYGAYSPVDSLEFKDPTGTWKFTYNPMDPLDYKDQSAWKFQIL
In short: as §1

ETV1 = ETV1 (Homo sapiens, UniProt P50549 1-477); details: protein: recombinant; tags: N-terminal GST; dsDNA, one strand shown
ETV1, sequence (P50549 whole entry): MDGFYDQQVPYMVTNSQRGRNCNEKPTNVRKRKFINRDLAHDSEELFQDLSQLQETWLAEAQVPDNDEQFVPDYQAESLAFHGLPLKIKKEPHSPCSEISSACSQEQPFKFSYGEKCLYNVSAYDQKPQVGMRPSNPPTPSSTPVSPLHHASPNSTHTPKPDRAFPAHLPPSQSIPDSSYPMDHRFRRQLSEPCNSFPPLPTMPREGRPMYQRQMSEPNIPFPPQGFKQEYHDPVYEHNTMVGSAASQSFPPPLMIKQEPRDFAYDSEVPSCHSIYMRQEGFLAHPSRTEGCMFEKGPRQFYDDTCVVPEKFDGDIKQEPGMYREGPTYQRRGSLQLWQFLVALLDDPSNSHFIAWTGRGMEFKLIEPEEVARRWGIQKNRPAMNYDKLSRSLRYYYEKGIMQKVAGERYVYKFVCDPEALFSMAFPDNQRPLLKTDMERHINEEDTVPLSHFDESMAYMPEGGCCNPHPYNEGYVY
In short: as §1

ERF = target: T5, ERF (Homo sapiens, UniProt P50548 1-548); details: protein: recombinant; tags: N-terminal GST; dsDNA, one strand shown
T5 sequence: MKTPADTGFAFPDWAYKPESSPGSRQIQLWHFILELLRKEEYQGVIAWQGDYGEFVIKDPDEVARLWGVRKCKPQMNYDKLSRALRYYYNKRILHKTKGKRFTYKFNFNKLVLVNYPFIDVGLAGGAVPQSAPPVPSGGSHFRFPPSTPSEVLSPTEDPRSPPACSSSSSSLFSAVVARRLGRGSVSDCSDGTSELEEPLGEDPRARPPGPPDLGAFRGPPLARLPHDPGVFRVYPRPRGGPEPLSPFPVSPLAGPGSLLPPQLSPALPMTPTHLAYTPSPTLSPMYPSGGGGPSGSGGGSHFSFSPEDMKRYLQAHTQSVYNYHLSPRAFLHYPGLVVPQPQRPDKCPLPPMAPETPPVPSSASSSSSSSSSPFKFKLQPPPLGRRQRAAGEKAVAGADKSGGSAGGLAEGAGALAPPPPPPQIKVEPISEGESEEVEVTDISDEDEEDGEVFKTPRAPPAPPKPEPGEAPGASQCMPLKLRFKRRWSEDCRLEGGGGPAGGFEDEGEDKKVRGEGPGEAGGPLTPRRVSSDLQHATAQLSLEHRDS
In short: as §1

ETV3L = target: T6, ETV3L (Homo sapiens, UniProt Q6ZN32 1-361); details: protein: recombinant; tags: N-terminal GST; dsDNA, one strand shown
T6 sequence: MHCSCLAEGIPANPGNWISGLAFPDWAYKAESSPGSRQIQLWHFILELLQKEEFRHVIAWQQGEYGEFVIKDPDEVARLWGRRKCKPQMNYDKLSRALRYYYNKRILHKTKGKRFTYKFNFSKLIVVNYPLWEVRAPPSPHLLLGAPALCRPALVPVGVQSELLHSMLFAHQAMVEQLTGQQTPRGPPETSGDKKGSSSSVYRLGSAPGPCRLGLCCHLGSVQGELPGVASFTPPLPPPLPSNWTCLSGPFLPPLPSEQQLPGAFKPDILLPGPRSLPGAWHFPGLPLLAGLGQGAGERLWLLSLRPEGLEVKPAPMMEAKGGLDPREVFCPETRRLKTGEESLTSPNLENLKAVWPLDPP
In short: as §1

ETS2 = target: T7, ETS2 (Homo sapiens, UniProt P15036 1-469); details: protein: recombinant; tags: N-terminal GST; dsDNA, one strand shown
T7 sequence: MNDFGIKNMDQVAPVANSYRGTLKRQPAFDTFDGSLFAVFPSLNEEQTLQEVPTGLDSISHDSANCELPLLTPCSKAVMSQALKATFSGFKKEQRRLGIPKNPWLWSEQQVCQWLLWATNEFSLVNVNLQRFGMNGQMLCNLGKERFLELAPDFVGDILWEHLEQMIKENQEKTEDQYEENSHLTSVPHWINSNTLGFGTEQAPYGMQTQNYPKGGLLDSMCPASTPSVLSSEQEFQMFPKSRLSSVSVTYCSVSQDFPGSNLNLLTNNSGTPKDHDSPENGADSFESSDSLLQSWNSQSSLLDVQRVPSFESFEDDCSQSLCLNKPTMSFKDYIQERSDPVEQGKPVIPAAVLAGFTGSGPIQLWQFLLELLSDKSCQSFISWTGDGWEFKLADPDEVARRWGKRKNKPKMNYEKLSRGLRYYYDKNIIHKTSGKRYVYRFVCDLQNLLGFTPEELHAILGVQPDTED
In short: as §1

SPDEF = target: T8, SPDEF (Homo sapiens, UniProt O95238 1-335); details: protein: recombinant; tags: N-terminal GST; dsDNA, one strand shown
T8 sequence: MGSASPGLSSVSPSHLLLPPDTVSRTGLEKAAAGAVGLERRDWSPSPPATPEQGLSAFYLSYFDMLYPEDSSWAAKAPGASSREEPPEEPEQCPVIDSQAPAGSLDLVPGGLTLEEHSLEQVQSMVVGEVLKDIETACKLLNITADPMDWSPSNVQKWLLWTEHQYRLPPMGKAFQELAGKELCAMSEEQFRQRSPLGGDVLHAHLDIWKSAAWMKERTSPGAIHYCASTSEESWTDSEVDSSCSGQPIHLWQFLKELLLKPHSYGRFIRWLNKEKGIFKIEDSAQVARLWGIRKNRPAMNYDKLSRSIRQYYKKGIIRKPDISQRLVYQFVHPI
In short: as §1

ETV7 = target: T9, ETV7 (Homo sapiens, UniProt Q9Y603 1-341); details: protein: recombinant; tags: N-terminal GST; dsDNA, one strand shown
T9 sequence: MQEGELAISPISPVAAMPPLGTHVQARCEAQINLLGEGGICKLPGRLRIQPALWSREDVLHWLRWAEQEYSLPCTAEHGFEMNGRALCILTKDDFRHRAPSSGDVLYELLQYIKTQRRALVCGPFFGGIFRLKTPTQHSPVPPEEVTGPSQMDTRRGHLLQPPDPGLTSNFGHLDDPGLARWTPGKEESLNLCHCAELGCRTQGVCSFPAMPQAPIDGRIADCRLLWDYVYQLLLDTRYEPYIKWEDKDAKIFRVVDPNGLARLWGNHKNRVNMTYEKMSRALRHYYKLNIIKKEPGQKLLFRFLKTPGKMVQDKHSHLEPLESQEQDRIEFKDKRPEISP
In short: as §1

ELF5 = target: T10, ELF5 (Homo sapiens, UniProt Q9UKW6-2 1-255); details: protein: recombinant; tags: N-terminal GST; dsDNA, one strand shown
T10 sequence: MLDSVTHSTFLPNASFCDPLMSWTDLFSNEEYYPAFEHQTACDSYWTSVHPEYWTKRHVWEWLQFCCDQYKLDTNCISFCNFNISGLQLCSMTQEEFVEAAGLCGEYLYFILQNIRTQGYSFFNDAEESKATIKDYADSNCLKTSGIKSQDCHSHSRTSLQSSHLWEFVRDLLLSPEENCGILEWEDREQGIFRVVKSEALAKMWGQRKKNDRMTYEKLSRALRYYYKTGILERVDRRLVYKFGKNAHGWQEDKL
In short: as §1

ETV3 = target: T11, ETV3 (Homo sapiens, UniProt P41162-2 1-143); details: protein: recombinant; tags: N-terminal GST; dsDNA, one strand shown
T11 sequence: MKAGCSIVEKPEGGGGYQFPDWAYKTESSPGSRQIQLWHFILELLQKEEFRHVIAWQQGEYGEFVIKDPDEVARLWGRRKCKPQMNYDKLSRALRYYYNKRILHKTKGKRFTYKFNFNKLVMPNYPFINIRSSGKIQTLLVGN
In short: as §1

ETV6 = ETV6 (Homo sapiens, UniProt P41212 1-452); details: protein: recombinant; tags: N-terminal GST; dsDNA, one strand shown
ETV6, sequence (P41212 whole entry): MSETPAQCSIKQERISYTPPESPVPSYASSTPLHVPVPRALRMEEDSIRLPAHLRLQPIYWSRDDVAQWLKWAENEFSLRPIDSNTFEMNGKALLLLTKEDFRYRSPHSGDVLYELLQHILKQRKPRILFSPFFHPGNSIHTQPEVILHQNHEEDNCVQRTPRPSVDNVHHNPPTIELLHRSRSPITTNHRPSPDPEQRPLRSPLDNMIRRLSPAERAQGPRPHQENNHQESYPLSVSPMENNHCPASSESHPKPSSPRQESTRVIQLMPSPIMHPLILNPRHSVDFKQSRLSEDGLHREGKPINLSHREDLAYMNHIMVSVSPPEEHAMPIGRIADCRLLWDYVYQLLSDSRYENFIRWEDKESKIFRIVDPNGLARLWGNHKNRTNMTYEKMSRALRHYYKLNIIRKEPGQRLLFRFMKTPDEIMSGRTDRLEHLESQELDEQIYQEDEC
In short: as §1

With ATTAGG the binding signal (FEV) was 1.01 fold enrichment (6-mer frequency, TF over GST control), the binding signal (ETV5) was 1.11 fold enrichment (6-mer frequency, TF over GST control) and the binding signal (HSF1) was 1.57 fold enrichment (6-mer frequency, TF over GST control). The binding signal (ELF4) was 1.07 fold enrichment (6-mer frequency, TF over GST control), the binding signal (ELK4) was 1.06 fold enrichment (6-mer frequency, TF over GST control) and the binding signal (ETV2) was 1.05 fold enrichment (6-mer frequency, TF over GST control). For the same sequence, the binding signal (ELF3) was 1.04 fold enrichment (6-mer frequency, TF over GST control), the binding signal (CRX) was 2.38 fold enrichment (6-mer frequency, TF over GST control) and the binding signal (ETV1) was 1.01 fold enrichment (6-mer frequency, TF over GST control). For the same sequence, the binding signal (ERF) was 1.26 fold enrichment (6-mer frequency, TF over GST control), the binding signal (ETV3L) was 1.12 fold enrichment (6-mer frequency, TF over GST control) and the binding signal (ETS2) was 1.06 fold enrichment (6-mer frequency, TF over GST control). The binding signal (SPDEF) was 1.11 fold enrichment (6-mer frequency, TF over GST control), the binding signal (ETV7) was 1.15 fold enrichment (6-mer frequency, TF over GST control) and the binding signal (ELF5) was 1.12 fold enrichment (6-mer frequency, TF over GST control). The binding signal (ETV3) was 1.06 fold enrichment (6-mer frequency, TF over GST control) and the binding signal (ETV6) was 1.09 fold enrichment (6-mer frequency, TF over GST control).
